Assay results taken from the supplement of paper PMC12669032.

Legend:
Assay in all cases: growth AUC relative to DMSO control (median of replicates) (fraction); higher = more growth (less inhibition), active = hit call of the paper
Conditions in all cases: 20 µM; 24 h;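 active = AUC reduced over 20% with Padj below 0.05 in at least 2 of 3 replicates; inactive = otherwise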
Akkermansia muciniphila = test system: Akkermansia muciniphila
In short: (§1)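 Gut bacteria were grown singly in mGAM at 37 °C without oxygen, from OD600 0.05, alongside 20 µM compound in 1% DMSO, and OD600 was read each hour for 24 h. Area under the growth curve was normalised to the median of solvent-only wells per plate, or to row and column medians on the industrial chemical plate. The minimum OD was set to 0 beforehand, and the reported value is the median of three biological replicates grown on separate days.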

Bacteroides caccae = test system: Bacteroides caccae
In short: as §1

Bacteroides clarus = test system: Bacteroides clarus
In short: as §1

Bacteroides dorei = test system: Bacteroides dorei
In short: as §1

Bacteroides stercoris = test system: Bacteroides stercoris
In short: as §1

[1] = test system: Bacteroides thetaiotaomicron
In short: as §1

Bacteroides uniformis = test system: Bacteroides uniformis
In short: as §1

[2] = test system: Bifidobacterium longum subsp. longum
In short: as §1

Clostridium difficile = test system: Clostridium difficile
In short: as §1

Collinsella aerofaciens = test system: Collinsella aerofaciens
In short: as §1

Measured: growth AUC

CCOC(=O)[C@@H](C)Oc1ccc(Oc2cnc3cc(Cl)ccc3n2)cc1
inactive: Akkermansia muciniphila 0.987 | Bacteroides caccae 0.9 | Bacteroides clarus 0.965 | Bacteroides dorei 0.967 | Bacteroides stercoris 0.996 | [1] 0.998 | Bacteroides uniformis 0.947 | [2] 1.01 | Clostridium difficile 1.01 | Collinsella aerofaciens 1.01

O.O=C(Nc1ccc(Cl)c(Cl)c1)Nc1cc(Cl)ccc1Oc1ccc(Cl)cc1S(=O)(=O)[O-].[Na+]
active: Bacteroides clarus 0.22 | Bacteroides stercoris 0.0107 | [1] 0.329 | Bacteroides uniformis 0.00911 | Collinsella aerofaciens 0.619
inactive: Akkermansia muciniphila 1.16 | Bacteroides caccae 0.906 | Bacteroides dorei 0.908 | [2] 0.912 | Clostridium difficile 0.829

O=C(O)Cc1cccc2ccccc12
inactive: Akkermansia muciniphila 0.984 | Bacteroides caccae 0.985 | Bacteroides clarus 0.969 | Bacteroides dorei 0.971 | Bacteroides stercoris 0.963 | [1] 1 | Bacteroides uniformis 1.04 | [2] 1.03 | Clostridium difficile 0.994 | Collinsella aerofaciens 0.968

COc1nc(N)nc(C(F)(F)F)n1
inactive: Akkermansia muciniphila 0.945 | Bacteroides caccae 0.985 | Bacteroides clarus 0.992 | Bacteroides dorei 1.01 | Bacteroides stercoris 0.988 | [1] 0.985 | Bacteroides uniformis 1.01 | [2] 1.04 | Clostridium difficile 1.03 | Collinsella aerofaciens 1.02

CCOCN(C(=O)C(=O)O)c1c(C)cccc1CC
inactive: Akkermansia muciniphila 0.978 | Bacteroides caccae 1.01 | Bacteroides clarus 0.989 | Bacteroides dorei 1.02 | Bacteroides stercoris 1.02 | [1] 1.01 | Bacteroides uniformis 1.01 | [2] 1.01 | Clostridium difficile 0.986 | Collinsella aerofaciens 1.02
